Data from ChEMBL document CHEMBL4513216, “Probing the Open Global Health Chemical Diversity Library for Multistage-Active Starting Points for Next-Generation Antimalarials” (ACS Infect Dis, 2020).
Among all 68,000 compounds or so, about 2,700 (4%) showed an effect of 50% or more. The entries come from a sample that favours strong results as a whole.

These compounds were tested on Plasmodium berghei (assay: Screen against P. berghei liver stage (PbLuc), transformed with Luciferase, at 2uM). Settings: tested at 2 uM.
Assay type: functional, HepG2

Structure (SMILES) | INHIBITION
Cc1ccc(NC2CCCN(C3Cc4ccccc4C3)C2)nn1 (stereo not drawn) | 3.91%
CCC(=O)N1CCN(C(=O)CCn2cc(Cl)cn2)[C@H]2CS(=O)(=O)C[C@H]21 | 32.71%
CCn1nc(C)c(NC(=O)CN2CC[C@H](CO)[C@@H](O)C2)c1C | 7.29%
COCC(=O)N1C[C@H]2CNC[C@@]2(C(=O)NCc2nc(C)cc(C)n2)C1 | 67.44%
CN1CCN(c2ccc(F)cc2NC(=O)NCC[S+](C)[O-])CC1 (stereo not drawn) | 17.98%
CNS(=O)(=O)CCCN1CCCCCC1c1ccc(C)o1 (stereo not drawn) | 60.13%
CCN1CC2(CC1=O)CN(C(=O)c1ccsc1)CCN(C(=O)N(C)C)C2 (stereo not drawn) | 26.44%
Cc1csc(CCCNC(C)CC(=O)Nc2cccc(C)c2C)n1 (stereo not drawn) | -77.68%
O=C1CC(N2CCN(c3ccccc3O)CC2)C(=O)N1Cc1cccs1 (stereo not drawn) | 19.62%
Cc1nc(NC(=O)c2ccc(-n3ncc(C#N)c3N)cc2)sc1C | 78.98%
Cc1cccc(CN2CCO[C@H]3[C@@H](OCc4ccncc4)CC[C@@H]32)n1 | 15.78%
O=C(NCc1cccnc1)[C@H]1C[C@@H]2CCN(c3ccncn3)C[C@H]2O1 | 23.53%
CC(C)NC(=O)CCNC(=O)c1cc(F)ccc1NS(C)(=O)=O | -84.03%
CCn1cnnc1CNC(=O)N1CCC(C(=O)NC)CC1 | -29.11%
Nc1nccc(N2CCNC(C(=O)NCc3ccccn3)C2)n1 (stereo not drawn) | 50.94%
COc1ccc(C2CCN(Cc3cscn3)CC2)cc1 | 56.84%
CC(C)c1nnc2n1CC(CNC/C=C/c1ccccc1)CC2 (stereo not drawn) | 4.8%
Cc1cc(C(=O)NCC(C)C)c2c(C3CCCN3)noc2n1 (stereo not drawn) | -14.61%
Cc1nnc(SCCNc2cc(C3CC3)ncn2)s1 | 12.17%
N#Cc1ccc(OC2CCN(CC(=O)NCC3CCCO3)CC2)cc1 (stereo not drawn) | -27.4%
COc1ccc2c(c1)OCC(CNC1CCc3ncnn3C1)=C2 (stereo not drawn) | -34.12%
CN(C)CC(=O)N1CCOC2(CCCN(c3ncccc3F)C2)C1 (stereo not drawn) | -15.88%

Structure (SMILES) | INHIBITION
CC(=O)N1CCCC1c1nccnc1Nc1ncccn1 (stereo not drawn) | 13.33%
COc1cccc(OCC(=O)NS(=O)(=O)c2ccc(C)s2)c1 | 51.21%
CNC(=O)C1CCCN(C(=O)OC)C1 (stereo not drawn) | -0.28%
CCCSCC(=O)N1CCC2(CC1)CC(c1ccccc1)CN(C)C2 (stereo not drawn) | 33.16%
Cc1ccsc1C(O)CNS(=O)(=O)Cc1ccc(F)cc1 (stereo not drawn) | -10.98%
CCC[C@@H]1CN(Cc2c[nH]nc2-c2ccc(OC)cc2)C[C@H]1NC(C)=O | 42.4%
CN(Cc1cccc(C(N)=O)c1)CC1CCCN1c1cccnn1 (stereo not drawn) | 15.67%
Cc1cnn(CC(C)Nc2nc(C)cc(N(C)C)n2)c1 (stereo not drawn) | -28.68%
Cc1noc2nc(C3CCN(CC4CCCCC4)CC3)cc(C(F)F)c12 | -7.7%
NS(=O)(=O)c1cnn(CC(=O)Nc2c(Cl)cccc2Cl)c1 | 68.04%
Cc1nc(CN2CCN(S(=O)(=O)N3CCOCC3)CC2)oc1C | -9.04%
O=C(CCn1cncn1)N1C[C@@H]2CC[C@H]1CN(Cc1cccnc1)C2 | 44.37%
COCc1nc(C(=O)N2CCCC(n3ccnc3C(C)C)C2)cs1 (stereo not drawn) | 52.52%
Cc1cc(C(F)(F)F)nc(CNc2cc(C)nc3cc(C)nn23)n1 | -15.4%
CC(C)COCCC(=O)Nc1cccnc1-n1cncn1 | 22.88%
CCc1nccn1C1CCCN(C(=O)c2ccnc(C)n2)C1 (stereo not drawn) | 20.53%
Cc1cc(C)n(C2CN(Cc3noc(C4CC4)n3)C2)n1 | -14.28%
COCc1nc(C2CC2)nn1-c1cccc(F)c1 | -1.57%
CCN1CCCC(O)(CNCc2ccccn2)C1 (stereo not drawn) | -36.39%
Cc1ccc(S(=O)(=O)N[C@H](CO)C(C)C)cc1N(C)C | -94.5%
Cc1c(C(=O)N2CC(C)(C)C2(C)C)nnn1-c1cccc2cnccc12 | -107.15%
O=C(c1ccc(S(=O)(=O)NCC(F)F)cc1)N1C[C@H]2CNC[C@H]2C1 | 57.75%

Structure (SMILES) | INHIBITION
CN1CCOC(CNC(=O)COc2ccc(F)cc2F)C1 (stereo not drawn) | -7.88%
Cc1nc(CSCCC(=O)Nc2cccc(N3CCNC3=O)c2)cs1 | 54.82%
Cc1csc(N2CCCN(c3cc(C)nc(C)c3C#N)CC2)n1 | -20.21%
C=C(C)CN1CCC(NC(=O)c2scnc2C)CC1 | -7.13%
O=C(Nc1ccccc1)NC1CCN(C2CCOC2)CC1 (stereo not drawn) | -22.24%
CC(C)c1nc2c(n1C)CCN(CC(=O)Nc1ccc(Cl)cn1)C2 | 51.92%
Cc1cccc(COC[C@H]2CC[C@H]3[C@H](CCN3Cc3ccco3)O2)n1 | -22.82%
CN1CCO[C@@H]2CN(C(=O)Cc3cccs3)CC[C@@H]2C1 | 52.96%
CC(C)(C)c1cnc(CNc2cccc(Cn3cnnc3)c2)o1 | -3.4%
CCn1c(CN2CCCC(O)(c3ccc(F)cc3)CC2)cnc1SC (stereo not drawn) | 49.87%
O=C(NCC1(Sc2ccccc2)CC1)c1cc[nH]n1 | 32.51%
O=C(NCc1nnc2n1CCCC2)c1ccc(C2CCCO2)s1 (stereo not drawn) | 29.22%
CSCCCn1ccnc1-c1cccc(C#N)c1 | 55.93%
CN(C)CC1CN(c2ncnc3[nH]ccc23)CCO1 (stereo not drawn) | -35.72%
O=C(NC1CC1)[C@@H]1CCO[C@@H]2CCN(CCc3ccccc3)C[C@@H]21 | 8.88%
CSCCC(=O)N1CCCN(c2ccccc2C)CC1 | 0.31%
O=C1[C@H]2CN(Cc3ccc(F)cc3)C[C@H]2CN1c1cncnc1 | -20.89%
COc1c(CNC2CCCN(c3ncccn3)C2)c(C(C)C)nn1C (stereo not drawn) | 56.02%
CSCCC(Nc1nc(C)cc(C)n1)C(=O)NCC1CCOCC1 (stereo not drawn) | 0.62%
COCCCNC(=O)C(C)n1nc(-c2ccco2)cc(N)c1=O (stereo not drawn) | -1.32%
COCc1nc2cc(NCc3ncc[nH]3)ccc2o1 | 12.94%
CSCc1cccc(S(=O)(=O)NCCCn2ccnc2)c1 | 16.48%

Structure (SMILES) | INHIBITION
Cc1cc(N(C)CCC(O)c2ccccc2)n2nccc2n1 (stereo not drawn) | 26.35%
CCC(CC)c1cc(CNC(=O)N2CCOCC2CC)on1 (stereo not drawn) | -8.83%
CCCc1cc(C(=O)N[C@@H]2CC[C@@H](N3CCOCC3)[C@@H]2O)no1 | 4.06%
CCN(Cc1cccc(-c2ccncc2)c1)S(N)(=O)=O | 20.14%
Cc1cccc(CN2C[C@@H]3COC[C@]3(CNC(=O)C3CCC3)C2)c1 | 55.92%
COc1ccc(-c2cc(CN)nc3ccnn23)cc1 | -11.81%
COc1ccc(Cn2cc(C(=O)N(C)Cc3cnccn3)nn2)cc1 | -21.09%
COc1ccc(-n2nc(C3CC3)nc2CCn2cnnn2)cc1 | -4.15%
CC(Cc1ccccc1F)C(=O)Nc1ccc(OCCC(N)=O)cc1 (stereo not drawn) | -11.88%
CCOCCN1CCN(CC(=O)N2CCCC2)CC1CC (stereo not drawn) | -9.17%
O=C(C1CCOCC1)N1C[C@@H]2CC[C@H]1CN(Cc1ccncc1)C2 | -21.32%
CCn1ncc(NC(=O)c2cc(C3CC3)nc3c2c(C)nn3C)c1C | 52.52%
Cc1ccc(C(=O)Nc2ccc(OC3CCN(C)CC3)cc2)c(C)c1 | 55.84%
CNS(=O)(=O)c1ccc(C(=O)NCCNc2ncccn2)cc1 | -75.02%
CC(C)c1nn(C)c(Cl)c1CNCc1ccc2c(c1)OCO2 | 35.65%
CC(C)N(C(=O)CCc1ccco1)C1CCOCC1 | 76.6%
CCC1c2ccsc2CCN1C(=O)NCc1cccnc1N(C)C (stereo not drawn) | 8.5%
COc1cc(N2C[C@@H]3COC[C@]3(C(=O)NCc3ccccn3)C2)ncn1 | -23.31%
Cc1noc(C)c1CN1CCC2(CC1)NC(=O)CC2c1ccncc1 (stereo not drawn) | -12.36%
COc1ccc2cc(CN(C)CCN3CCCCC3=O)c(=O)[nH]c2c1 | 38.12%
COc1ccc(C2=CCN(C(=O)C3CCCN(C(C)=O)C3)CC2)cc1 (stereo not drawn) | 68.24%
Cn1cc(C(=O)Nc2ccc(CC(=O)NC3CC3)cc2)nn1 | 52.85%

Structure (SMILES) | INHIBITION
CCCn1nc(C)c2c1NC(=O)CC2c1ccc(CN2CCCC2)s1 (stereo not drawn) | 5.02%
O=C1COc2ccc(C(=O)NS(=O)(=O)c3cc(F)ccc3F)cc2N1 | -9.66%
COCC1CN(C(=O)Nc2cc(Cl)cc(Cl)c2)CCO1 (stereo not drawn) | 13.12%
COc1cccc([C@H]2CN(C(C)=O)[C@@H]3CCN(Cc4ccsc4)C[C@H]23)c1 | -24.17%
c1cc(C2CCCN2CC2CC2)n[nH]1 (stereo not drawn) | 13.02%
Cc1cnc2n(c1=O)CC(C(=O)Nc1ccccc1Cl)CS2 (stereo not drawn) | -51.94%
N#CCCN(C(=O)CN1CCCC1c1ccsc1)c1ccccc1 (stereo not drawn) | -37.2%
COc1ccc(NCCC(=O)NCc2cccnc2N(C)C)cc1 | 35.54%
c1cnc(N2CCC3(CCN(Cc4cccnc4)CC3)CC2)nc1 | 45.82%
Cc1ccn2ncc(C(=O)N3CCCC(c4cc(C)[nH]n4)C3)c2n1 (stereo not drawn) | 18.91%
Cc1nn(C)c2c(N3CCN(C(=O)C(C)C)CC3)ncnc12 | 31.57%
CCn1cc(NC(=O)NC2CCCc3c2cnn3CCO)cn1 (stereo not drawn) | 56.57%
CC(C)(O)CCc1cccc(C(=O)NCCC2=CSC3=NCCCN23)c1 | 9.51%
CN(CC1CCCC1)C(=O)c1cn(C)nc1-c1cccnc1 | 32.67%
Cn1cccc1C(=O)NCc1cn2c(n1)CN(Cc1ccccn1)CC2 | 20.43%
CN(C)CC1CN(c2ncnc3ccsc23)CCO1 (stereo not drawn) | 44.6%
Cn1cc(N2CCC3(CCCN(Cc4ccc(F)cc4)C3)C2=O)cn1 (stereo not drawn) | 51.26%
CC(C)CC(O)C1CCN(C(=O)c2coc(CN3CCOCC3)c2)CC1 (stereo not drawn) | 13.19%
Cc1cc(C)c(CNC(=O)NCCCNc2ccccn2)c(=O)[nH]1 | 34.65%
COc1cc2c(nn1)CCN(Cc1noc(CC(C)C)n1)C2 | 65.76%
